DRD3 agonist – activates the human D3 dopamine receptor. P35462. AID 652048. D3R DiscoveRx beta-arrestin cells, luminescence, 90 min. max activation, %. actives 0.58% (n = 410,000); in the data active means max activation above about 30%; further: 0% is about no effect
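Cells at 1500/well, incubated overnight, then treated with pinned compounds (dopamine as control) for 90 min at 37 degrees C. DiscoveRx reagent added for 30 - 60 minutes at room temperature; luminescence read.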
D1 PAM – human D1 dopamine receptor positive modulation; actives 0.036% (n = 360,000); HEK293 TREx D1 cells, calcium flux, dopamine EC20 potentiation; potentiation, % at 10 µM; in the data active means potentiation above about 30%; further: 0% is about no effect
Target sequence (P21728 whole entry, looked up): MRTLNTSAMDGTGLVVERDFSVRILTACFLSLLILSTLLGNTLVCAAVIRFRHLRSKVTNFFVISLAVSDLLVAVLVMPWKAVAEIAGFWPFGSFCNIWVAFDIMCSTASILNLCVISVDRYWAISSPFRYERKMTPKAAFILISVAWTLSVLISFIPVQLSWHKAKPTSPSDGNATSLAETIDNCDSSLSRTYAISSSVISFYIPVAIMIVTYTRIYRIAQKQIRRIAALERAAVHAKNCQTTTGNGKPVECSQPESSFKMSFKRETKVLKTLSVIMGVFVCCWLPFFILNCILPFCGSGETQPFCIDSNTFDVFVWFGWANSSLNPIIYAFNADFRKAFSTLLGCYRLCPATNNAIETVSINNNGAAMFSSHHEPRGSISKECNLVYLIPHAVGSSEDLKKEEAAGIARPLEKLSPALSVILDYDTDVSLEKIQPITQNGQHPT
D3 antag – blocks the human D3 dopamine receptor. D3R cells, DiscoveRx beta-arrestin luminescence, antagonist mode; stronger effect = lower value. max response, negative = inhibition, %. actives 2.5% (n = 360,000). P35462; in the data active means max response below about -50%; inconclusive means no clear call, values can overlap the other calls; further: on the % scale 0 is the no-effect control and ±100 the full control effect
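Cells expressing the human receptor were seeded at 1500 cells/well, incubated overnight at 37 degrees C in 5% CO2, then exposed to library compounds with dopamine controls for 90 minutes at 37 degrees C before luminescent detection.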
D1 ag – activates the human D1 dopamine receptor. P21728. HEK293 T-REx D1 cells, calcium flux, agonist mode. activation, % at 2 µM. actives 1% (n = 360,000). AID 504660; in the data active means activation above about 30%; further: 0% is about no effect
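Inducible HEK293 T-REx D1 cells, force-coupled to calcium signalling, were plated at 4000 cells/well with tetracycline and held overnight at 30 C. After no-wash calcium dye loading, compound-evoked calcium rise over 180 s flagged agonists.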
D1 antagonist – blocks dopamine activation of the human D1 receptor; P21728; activity change, negative = inhibition, % at 10 µM; AID 504652; actives 3.2% (n = 360,000); HEK293 TREx D1 cells, calcium flux, dopamine EC80; stronger effect = lower value; in the data active means activity change below about -30%; further: on the % scale 0 is the no-effect control and ±100 the full control effect
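Kinetic fluorescence of a calcium dye serves as the read-out. D1-expressing Hek293 Trex cells, induced overnight at 30 C, are exposed to compound for 180 s before an EC80 dopamine addition, then read 180 s further.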
* = called active by the depositor. Hits are enriched below; roughly 6.1% of the tested compounds scored in any of these assays.

What do the screens show for `CC(=O)c1cccc(NC(=O)Cn2nc(C)n3cccc3c2=O)c1`?
DRD3 agonist: -7; D1 PAM: -2; D1 ag: 1; D1 antagonist: -6

What do the screens show for `Cc1csc(SCC(=O)Nc2ccc(C)c(F)c2)n1`?
DRD3 agonist: 1; D1 PAM: 3; D3 antag: 9; D1 ag: 1; D1 antagonist: -39*

How did CCC(C)c1ccc(OCCN2CCCC2)cc1 (configuration not stated) do in these assays?
DRD3 agonist: 1; D1 PAM: 11; D3 antag: -78*; D1 ag: 4; D1 antagonist: 2

What do the screens show for `CCCNC(=O)Cn1c(=O)c2cccn2c2cccnc21`?
DRD3 agonist: 0; D1 PAM: -2; D1 ag: 0; D1 antagonist: 2

What do the screens show for `COC(=O)c1c(SCC(=O)Nc2cccc(C(F)(F)F)c2)[nH]c2ccccc2c1=O`?
DRD3 agonist: -9; D1 PAM: 0; D1 ag: 3; D1 antagonist: -6

How did COc1ccc(Cl)cc1N(C)C(=O)Cn1cnc2sc(C)c(S(=O)(=O)N3CCN(c4ncccn4)CC3)c2c1=O do in these assays?
DRD3 agonist: 8; D1 PAM: 1; D1 ag: -2; D1 antagonist: 2

Results for Cc1nnc(N2CCN(c3ccccc3)CC2)c2c1nnn2Cc1ccc(F)cc1 ?
DRD3 agonist: 4; D1 PAM: -2; D1 ag: 0; D1 antagonist: 8

How did OCCN1CCN(CC/C=C2/c3ccccc3Sc3ccc(Cl)cc32)CC1 do in these assays?
DRD3 agonist: 0; D1 PAM: -5; D3 antag: -12; D1 ag: 27; D1 antagonist: -100*

Results for CCc1nnc(SCc2ccc(OC)cc2)c2cc3sc(C)cc3n12 ?
DRD3 agonist: -9; D1 PAM: -3; D1 ag: 1; D1 antagonist: -1

Results for CCOC(=O)CC(S(=O)(=O)c1ccccc1)S(=O)(=O)c1ccccc1 ?
DRD3 agonist: -13; D3 antag: -95*

Results for COCC(C)N1CCC(Oc2cccc(C(=O)NCCc3ccccc3)c2)CC1 (configuration not stated) ?
DRD3 agonist: -11; D1 PAM: -12; D3 antag: -9; D1 ag: 13; D1 antagonist: -39*

How did COc1ccc(C(CNC(=O)CN(C)S(=O)(=O)c2ccc(C)cc2)N2CCCC2)cc1 (configuration not stated) do in these assays?
DRD3 agonist: -14; D3 antag: -99*

What do the screens show for `CCn1c(=O)c(CCC(=O)NCCN2CCOCC2)c(C)c2c(C)nn(-c3cccc(C)c3)c21`?
DRD3 agonist: 2; D1 PAM: 1; D3 antag: -2; D1 ag: 2; D1 antagonist: 16

What do the screens show for `CCOc1ccccc1N(CC(=O)NCCSc1ccccc1)S(=O)(=O)c1ccccc1`?
DRD3 agonist: 2; D1 PAM: -2; D1 ag: 13; D1 antagonist: -7

How did CC(=O)Nc1ccccc1-c1nc2ccccc2n(C(C)C(=O)c2ccc(C)c(C)c2)c1=O (configuration not stated) do in these assays?
DRD3 agonist: -18; D1 PAM: -1; D1 ag: 51*; D1 antagonist: -3

How did Cc1ccc(S(=O)(=O)NNC(=O)C2CCN(Cc3ccccc3)CC2)cc1 do in these assays?
DRD3 agonist: -10; D1 PAM: -2; D3 antag: -63*; D1 ag: 1; D1 antagonist: 7

How did COc1ccc(N2CCN(C(=O)C(=O)c3cn(CC(=O)N4CCCCCC4)c4ccccc34)CC2)cc1 do in these assays?
DRD3 agonist: -8; D1 PAM: -6; D3 antag: -17; D1 ag: 1; D1 antagonist: -58*

Results for COc1ccc(C2=NN(C(=O)CCC(=O)O)C(c3ccc(OC)c(OC)c3)C2)cc1 (configuration not stated) ?
DRD3 agonist: 4; D1 PAM: -6; D3 antag: -50*; D1 ag: 4; D1 antagonist: -8

What do the screens show for `CCN(CC)CCOC(=O)c1ccc(N)cc1Cl`?
DRD3 agonist: -9

How did CC1CCN(CCC(=O)Nc2ccc3c(c2)CCC3)CC1 do in these assays?
DRD3 agonist: -30; D1 PAM: -2; D3 antag: -59*; D1 ag: 1; D1 antagonist: 4

How did C[C@H](NC(=O)c1nc[nH]c1C(=O)N[C@H](C)c1ccccc1)C(=O)OCc1ccccc1 do in these assays?
DRD3 agonist: 10; D1 PAM: -8; D3 antag: 17; D1 ag: 18; D1 antagonist: -33*

Results for Cc1cccc(C(=O)NCC(=O)OC(C(=O)Nc2cc(C(F)(F)F)ccc2Cl)c2ccccc2)c1 (configuration not stated) ?
D1 PAM: -6; D1 ag: 7; D1 antagonist: -30*

Results for Cc1ccc(CNc2nc(-c3ccco3)nn2S(C)(=O)=O)cc1 ?
DRD3 agonist: 8; D1 PAM: -2; D1 ag: 5; D1 antagonist: -27

How did CCNC(=S)NC1CC2CCCC(C1)N2CCc1ccccc1 (configuration not stated) do in these assays?
DRD3 agonist: -1; D1 PAM: 2; D3 antag: 0; D1 ag: 3; D1 antagonist: -8

What do the screens show for `COc1ccc(-c2nc3n(n2)C(c2ccc(OC)c(OC)c2)C(C(=O)Nc2cccnc2)=C(C)N3)cc1` (configuration not stated)?
DRD3 agonist: 8; D1 PAM: 1; D1 ag: 3; D1 antagonist: -10

How did S=c1[nH]nc(-c2ccc(Cl)cc2)n1/N=C/C=C/c1ccco1 do in these assays?
DRD3 agonist: -3; D1 PAM: -9; D3 antag: -80*; D1 ag: 1; D1 antagonist: 14

How did COCCCNCCOc1ccccc1-c1ccccc1 do in these assays?
DRD3 agonist: -36; D1 PAM: -9; D3 antag: -81*; D1 ag: 14; D1 antagonist: -44*

What do the screens show for `CCOC(=O)CCS(=O)(=O)c1nc(-c2ccccc2)cc(C(F)(F)F)n1`?
DRD3 agonist: -21; D1 PAM: -3; D3 antag: -51*; D1 ag: 0; D1 antagonist: -18

How did OC[C@@H]1CN(CCN2CCOCC2)C[C@H](n2cnc3c(NC4CCCC4)ncnc32)O1 do in these assays?
DRD3 agonist: -10; D3 antag: -51*

How did CN(C(=O)c1ccc(Oc2ccc([N+](=O)[O-])cc2)cc1)C1CCCCC1 do in these assays?
DRD3 agonist: 7; D1 PAM: -3; D3 antag: 6; D1 ag: 11; D1 antagonist: -35*

Source: PubChem
